Results taken from PubChem BioAssay (NCATS).
Records with an inconclusive call do not appear. Entries that show only a call come without a potency. The source made the active and inactive calls. Unless noted, calls come from the whole dose curve; as a rule, active = well fitted curve in the direction sought with a large enough effect; inconclusive = small, poorly fitted or top-dose-only effect, or another doubt; inactive = no such curve, though single readings can be large; an effect the other way counts as inactive or inconclusive.

Key:
[1] = target: Aldehyde dehydrogenase, mitochondrial (Homo sapiens) (UniProt P05091); assay: qHTS for Inhibitors of the Aldehyde Dehydrogenase Family (ALDH2) Confirmatory screens (AID 2061303; active = well fitted inhibition curve with a large enough effect; title and protocol of this record describe different tests; note: nearly all actives have a fitted effect of over 45% in size; note: potency is the fitted concentration of half-maximal effect)
[2] = qHTS for Inhibitors of the Aldehyde Dehydrogenase Family (ALDH1A2, ALDH1A3, ALDH2, ALDH3A1) (AID 2061307); note: nearly all actives have a fitted effect of over 50% in size; for potency: test system not described further here; potency is the fitted concentration of half-maximal effect
[3] = target: Aldehyde dehydrogenase, mitochondrial (Homo sapiens) (UniProt P05091); assay: qHTS for Inhibitors of the Aldehyde Dehydrogenase Family (ALDH2) Primary screen (AID 2061308); note: nearly all actives have a fitted effect of over 55% in size; note: potency is the fitted concentration of half-maximal effect
[4] = target: Retinaldehyde dehydrogenase 3 (Homo sapiens) (UniProt P47895); assay: qHTS for Inhibitors of the Aldehyde Dehydrogenase Family (ALDH1A3) Confirmatory screens (AID 2061311); note: nearly all actives have a fitted effect of over 60% in size; note: potency is the fitted concentration of half-maximal effect
[5] = target: Retinal dehydrogenase 2 (Homo sapiens) (UniProt O94788); assay: qHTS for Inhibitors of the Aldehyde Dehydrogenase Family (ALDH1A2) Confirmation screens (AID 2061314); note: nearly all actives have a fitted effect of over 65% in size; note: potency is the fitted concentration of half-maximal effect
[6] = target: Retinaldehyde dehydrogenase 3 (Homo sapiens) (UniProt P47895); assay: qHTS for Inhibitors of the Aldehyde Dehydrogenase Family (ALDH1A3) Primary screen (AID 2061315)
[7] = target: Aldehyde dehydrogenase 1A1 (Homo sapiens) (UniProt P00352); assay: qHTS for Inhibitors of the Aldehyde Dehydrogenase Family (ALDH1A1) Confirmatory screens (AID 2061316); note: nearly all actives have a fitted effect of over 65% in size; note: potency is the fitted concentration of half-maximal effect

Row | SMILES | Potency [1] | Potency [2] | Potency [3] | Potency [4] | Potency [5] | Potency [6] | Potency [7]
1 | O=C(NC1CCCc2c1cnn2-c1ccc(F)cc1F)c1ccccn1 (stereo not given) | inactive | inactive | inactive | inactive | inactive | inactive | inactive
2 | Cc1cc(N2C(=O)c3ccccc3C2=O)n[nH]1 | inactive | inactive | inactive | inactive | inactive | inactive | inactive
3 | COC(=O)c1ccc2c(c1)S(=O)(=O)N=C2Sc1cc(C)ccc1C | inactive | inactive | inactive | inactive | 14.2 µM (active) | inactive | inactive
4 | C[C@@](Cc1ccccc1)(C(=O)O)N1C(=O)c2ccc(C(=O)O)cc2C1=O | inactive | inactive | inactive | inactive | inactive | inactive | inactive
5 | O=C(O)c1ccc(O)c2ncc(N3CCCN(C4CCCC4)CC3)cc12 | inactive | inactive | inactive | 14.2 µM (active) | inactive |  | inactive
6 | N#Cc1c(C(=O)c2cccs2)no[n+]1[O-] | 3.98 µM (active) | 2.24 µM (active) | 0.282 µM (active) | 1.59 µM (active) | 3.16 µM (active) |  | 0.225 µM (active)
7 | O=C(NN1CCCC1)NS(=O)(=O)c1ccc(Cl)cc1 | inactive | inactive | inactive | inactive | inactive |  | inactive
8 | CCc1nn2c(=O)cc(-c3ccncc3)nc2s1 | inactive | inactive | inactive | inactive | 25.2 µM (active) | inactive | inactive
9 | CC(=O)Nc1ccc(S(=O)(=O)N2CCN(S(=O)(=O)c3ccc4c(c3)OCCO4)CC2)cc1 | inactive | inactive | inactive | inactive | inactive | inactive | inactive
10 | CCCCN(CCCNC(=S)NCCCc1cnc[nH]1)c1ccc(Br)cn1 | 22.4 µM (active) | 12.6 µM (active) | inactive | 14.1 µM (active) | 8.96 µM (active) | inactive | inactive
11 | CCc1nnc(-c2cnn(C)c2N)n1CCCn1ccnc1 | inactive | inactive | inactive | inactive | inactive | inactive | inactive
12 | Cc1ccc(-c2cc(C(=O)N3CCCCC3)c3ccccc3n2)cc1C | inactive | inactive | inactive | inactive | inactive | inactive | inactive
13 | O=C(O)c1cccc(-c2noc(-c3cccc(C(F)(F)F)c3)n2)c1 | inactive | 0.956 µM (active) | inactive | 0.504 µM (active) | inactive |  | inactive
14 | O=C(CSc1nnc(-c2cccc(S(=O)(=O)N3CCCC3)c2)n1-c1ccccc1)Nc1ccc(F)cc1 | inactive | inactive | inactive | inactive | inactive | inactive | inactive
15 | Cc1cc(C)nc(NC(=S)N2CCN(c3ccc4ccccc4c3)CC2)c1 | 11.3 µM (active) | 3.55 µM (active) | 11.2 µM (active) | 7.12 µM (active) | 12.7 µM (active) |  | 2.83 µM (active)
16 | COc1ccc(C[C@@H](NS(=O)(=O)c2ccc(C(=O)O)cc2)C(=O)O)cc1 | inactive | inactive | inactive | inactive | inactive | inactive | inactive
17 | CCOc1cc(CNc2ccc(O)cc2)ccc1OCc1ccc(Cl)cc1 | 10.1 µM (active) | 11.3 µM (active) | 3.16 µM (active) | 1.01 µM (active) | 0.504 µM (active) |  | 6.34 µM (active)
18 | FC(F)(F)c1ccccc1-c1nc(NCc2ccc(Cl)cc2)c2ccccc2n1 | inactive | inactive | inactive | inactive |  | inactive | inactive
19 | O=[N+]([O-])c1ccc(CNc2ccc([S+](=O)([O-])Nc3nccs3)cc2)c(O)c1 | inactive | inactive | inactive | inactive |  | inactive | 
20 | Nc1nnc(-c2cccc3ccccc23)o1 | inactive | inactive | inactive | inactive |  | inactive | inactive
